Data on 13 compounds can be found in PubChem BioAssay (NCI).

Holding throughout (assay): NCI-60 one-dose screen, 48 h (100 = growth as untreated, 0 = no growth, -100 = all killed)
For one experiment, the system named is SK-MEL-2 melanoma. The note with it: 10 µM unless noted.
For a further experiment, the system named is EKVX NSCLC. The conditions noted are these: 10 µM unless noted.
The test system of a further experiment is SN12C renal. The conditions noted are these: 10 µM unless noted.
The test system of another experiment is UO-31 renal. The conditions noted are these: 10 µM unless noted.
The next experiment deals with TK-10 renal. The conditions noted are these: 10 µM unless noted.
In another experiment the test system is ACHN renal. The conditions noted are these: 10 µM unless noted.
A further experiment relates to CAKI-1 renal. The note with it: 10 µM unless noted.
Another experiment relates to A498 renal. The note with it: 10 µM.
Another experiment deals with HL-60(TB) leukemia. The conditions noted are these: 10 µM unless noted.
The test system of a further experiment is CCRF-CEM leukemia. The note with it: 10 µM unless noted.

The panel holds about 83,000 compounds, 20% with a hit somewhere; the sample as a whole holds those more often.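 For each line, cells grew in 96-well plates with the test compound present at a single concentration for 48 hours.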 Values without a mark were called inactive. The source made the active and inactive calls. The calls were made as follows: active = growth percent below 10; inactive = the rest.

For `COc1ccc(N(CC(=O)NCCC[Te]c2ccccc2)C(=O)CNC(=O)OC(C)(C)C)cc1`, the growth in the experiment with SK-MEL-2 melanoma is 80%; with EKVX NSCLC, -5.01% (active); with SN12C renal, 18.7%; in the experiment on UO-31 renal it was -3.8% (active); with TK-10 renal, 76.1%; in the experiment with ACHN renal it was 83.9%. Also, the growth in the experiment on CAKI-1 renal is 70.4%; in the experiment with A498 renal, -16% (active); in the experiment on HL-60(TB) leukemia, 3.6% (active); in the experiment with CCRF-CEM leukemia, 14%.

For the compound `c1cc2c(c3c1CCNC3)OCO2`, the growth in the experiment with SK-MEL-2 melanoma is 101%; in the experiment on EKVX NSCLC, 95.6%; in the experiment with SN12C renal, 100%; in the experiment with UO-31 renal, 90.2%; in the experiment on TK-10 renal, 101%; with ACHN renal, 111%. Besides, the growth is 91.1% in the experiment with CAKI-1 renal, 118% in the experiment with A498 renal, 101% in the experiment with HL-60(TB) leukemia and 124% in the experiment on CCRF-CEM leukemia.

For the compound `COc1cc2c(cc1OCCCn1c(-c3ccccn3)nc3ccccc31)N=C[C@@H]1CCCN1C2=O`, the growth with SK-MEL-2 melanoma was -71.1% (active); with EKVX NSCLC, 43.3%; in the experiment with SN12C renal, 26%; in the experiment on UO-31 renal, -53.7% (active); with TK-10 renal it was -20.8% (active); in the experiment with ACHN renal, -64.9% (active). Also, the growth with CAKI-1 renal was -6.53% (active); in the experiment with A498 renal, -72.1% (active); in the experiment with HL-60(TB) leukemia, -21.7% (active); with CCRF-CEM leukemia it was 5.34% (active).

In the case of `C[C@@]12CC[C@@H](O)C[C@@H]1CC[C@H]1[C@H]2CC[C@@]2(C)[C@H](c3ccc(=O)oc3)CC[C@@]12O`, the growth was -29.7% (active) in the experiment with SK-MEL-2 melanoma; -86.4% (active) in the experiment on EKVX NSCLC; -24.9% (active) in the experiment with SN12C renal; -96.2% (active) in the experiment with UO-31 renal; -81.4% (active) in the experiment with TK-10 renal; -90% (active) in the experiment on ACHN renal. For the same compound, the growth was -83.5% (active) in the experiment with CAKI-1 renal, -29.9% (active) with A498 renal, -30.6% (active) in the experiment on HL-60(TB) leukemia and -9% (active) in the experiment on CCRF-CEM leukemia.

With `CC(C)COC(C[N+](=O)[O-])C(Cl)(Cl)Cl` (stereo not given), the growth in the experiment with SK-MEL-2 melanoma was 115%; in the experiment on EKVX NSCLC it was 97.2%; in the experiment on SN12C renal, 105%; in the experiment with UO-31 renal it was 97.2%; in the experiment with TK-10 renal, 105%; in the experiment on ACHN renal it was 107%. In addition, the growth is 102% in the experiment on CAKI-1 renal, 84.6% in the experiment with A498 renal, 93% in the experiment with HL-60(TB) leukemia and 113% in the experiment with CCRF-CEM leukemia.

As for `O=C(CCl)c1ccc([N+](=O)[O-])o1`, the growth is -7.05% (active) with SK-MEL-2 melanoma; 96.2% in the experiment with EKVX NSCLC; -38.1% (active) in the experiment on SN12C renal; -8.81% (active) in the experiment on UO-31 renal; -39.4% (active) in the experiment with TK-10 renal; -40.6% (active) with ACHN renal. The growth with CAKI-1 renal is -95.1% (active); in the experiment with A498 renal, 101%; with HL-60(TB) leukemia, -68.9% (active); in the experiment on CCRF-CEM leukemia, -74.9% (active).

Take `O=C(CC1(O)C(=O)N(Cc2ccccc2)c2ccc(F)cc21)c1ccc(C(=O)NCC2CCC3(CC2)OOC2(CCCCC2)OO3)cc1` (stereo not given): the growth with SK-MEL-2 melanoma is -12.9% (active); with EKVX NSCLC it was -68.5% (active); in the experiment on SN12C renal, -59.5% (active); with UO-31 renal it was -76.3% (active); with TK-10 renal, -93.6% (active); in the experiment with ACHN renal, -80.7% (active). Also, the growth in the experiment with CAKI-1 renal was -87.1% (active); in the experiment on A498 renal it was -88.5% (active); in the experiment with HL-60(TB) leukemia, -57.5% (active); in the experiment with CCRF-CEM leukemia, -36.9% (active).

`CN[C@@]1(c2ccccc2Cl)CCCC[C@@H]1NCC1CCCO1` (stereo not given in full): the growth in the experiment on SK-MEL-2 melanoma was 99.7%; in the experiment on EKVX NSCLC, 99.2%; in the experiment on SN12C renal, 96.8%; in the experiment with UO-31 renal, 86.4%; with TK-10 renal, 102%; in the experiment with ACHN renal, 99.4%. The growth in the experiment on CAKI-1 renal was 93.9%; in the experiment on A498 renal, 94.4%; in the experiment with HL-60(TB) leukemia, 99.9%; in the experiment with CCRF-CEM leukemia, 99.8%.

As to `Fc1ccc(C2=CCNCC2)cc1`, the growth in the experiment on SK-MEL-2 melanoma is 109%; with EKVX NSCLC, 86.2%; in the experiment with SN12C renal, 73%; in the experiment on UO-31 renal it was 84.7%; with TK-10 renal, 86.5%; in the experiment on ACHN renal, 108%. Further, the growth was 79.5% in the experiment on CAKI-1 renal, 87.8% with A498 renal, 109% with HL-60(TB) leukemia and 118% in the experiment on CCRF-CEM leukemia.

Regarding `Clc1cccc(N2COOC3(OOC2)C2CC4CC(C2)CC3C4)c1`, the growth in the experiment with SK-MEL-2 melanoma was 98.3%; with EKVX NSCLC, 94.2%; in the experiment on SN12C renal it was 76%; in the experiment with UO-31 renal, -89.6% (active); in the experiment on TK-10 renal it was 40.9%; with ACHN renal it was 62.1%. The growth with CAKI-1 renal is 76.4%; with A498 renal, 110%; in the experiment with HL-60(TB) leukemia, 20.2%; in the experiment with CCRF-CEM leukemia, -32.7% (active).

For `O=C(CCCCCNC1=CC(=O)c2ccccc2C1=O)NCCC[Te]c1ccccc1`, the growth with SK-MEL-2 melanoma is 8.28% (active); in the experiment with EKVX NSCLC, -31.9% (active); in the experiment with SN12C renal, -8.47% (active); in the experiment with UO-31 renal, 16.9%; in the experiment with TK-10 renal, -14.8% (active); in the experiment on ACHN renal it was -71.2% (active). Also, the growth in the experiment with CAKI-1 renal was -55.8% (active); with A498 renal, -57.7% (active); with HL-60(TB) leukemia, 28.1%; in the experiment on CCRF-CEM leukemia it was -15.3% (active).

`Clc1cccc(NCOOC2(OOCNc3cccc(Cl)c3)CCCCC2)c1`: the growth is 80.8% in the experiment on SK-MEL-2 melanoma; 55.1% in the experiment with EKVX NSCLC; 91.9% in the experiment on SN12C renal; -73.7% (active) with UO-31 renal; 86.3% in the experiment on TK-10 renal; 38.8% with ACHN renal. In addition, the growth is 12.3% with CAKI-1 renal, 61% with A498 renal, 39.1% in the experiment on HL-60(TB) leukemia and 36.7% in the experiment on CCRF-CEM leukemia.

As for `CC1(C)N=C(N)N=C(N)N1c1ccc(OCCCNC(=O)Nc2ccc(S(=O)(=O)F)cc2)c(Cl)c1`, the growth in the experiment with SK-MEL-2 melanoma is 53.3%; with EKVX NSCLC, 53%; in the experiment with SN12C renal, 23.8%; in the experiment on UO-31 renal it was 83.6%; with TK-10 renal it was 33.3%; in the experiment with ACHN renal, 26.4%. In addition, the growth with CAKI-1 renal is 92.1%; in the experiment on A498 renal, 85.3%; in the experiment with HL-60(TB) leukemia, 31.8%; in the experiment on CCRF-CEM leukemia, 24.2%.
